From PubChem
A selection: hits, their analogues and other compounds. The true share with any hit is near 5.7%.
hgDAF-12 ag – activates the H. glycines DAF-12 receptor ligand-binding domain; HEK293 GAL4-hgDAF12 UAS-luciferase reporter, agonist luminescence; normalized to butyrate control; activation, % at 6.8 µM; hit rate 1.8% among 370,000;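 active = activation above a cutoff set at the mean of all screened compounds plus 3 SD, cut at about 10% in these data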
hcDAF12 agonist – activates DAF-12 receptor from parasite H. contortus; HEK293 hcDAF-12 lit1-tk-luc reporter, luminescence; 0% DMSO, 100% Δ7-dafachronic acid; activation, % at 6.8 µM; hit rate 1.4% among 370,000;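 active = activation above the mean of all tested compounds plus 3 SD, cut at about 5.5% in these data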
DAX1 inh-1 – inhibits human nuclear receptor DAX1 | AID 504766 | HEK293 Gal4-DAX1 luciferase reporter, luminescence | inhibition, % at 6.75 µM | P51843 | hit rate 0.99% among 340,000;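 active = inhibition above the mean over all tested compounds plus 3 SD, cut at about 4.2% in these data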;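 note: inhibition shows as a rise in luminescence from relieved DAX1 repression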
DAX1 inh-2 – inhibitors of DAX1 repression of SF-1 activated StAR promoter; HEK293T StAR-luciferase reporter, SF-1/DAX-1 repression relief; inhibition, % at 6.8 µM; hit rate 1.1% among 370,000; AID 652010;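 active = inhibition above the mean over all tested compounds plus 3 SD, cut at about 3.6% in these data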;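 note: higher inhibition means more luminescence from relief of DAX-1 repression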
ssDAF12 agonist – activators of S. stercoralis DAF-12 nuclear receptor; HEK293 ssDAF-12/GRIP1 lit1-tk-luc reporter, luminescence; % of 3 µM dafachronic acid response; activation, % at 6.8 µM; hit rate 1% among 370,000; AID 652126;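 active = activation above the mean over all tested compounds plus 3 SD, cut at about 0.9% in these data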
AHR activator – human AHR activation | AHR-responsive luciferase reporter cells, luminescence | activation, % at 5 µM | hit rate 2.5% among 320,000 | AID 2796; in the data active = activation above about 47%
LXRb hcDAF ctr – counter-screen for hcDAF-12 agonists: agonists of human LXR-beta; 3,400 tested, under 10 active; activation, % at 6.8 µM; shares compounds with hcDAF12 agonist; AID 743027; HEK293 Gal4-LXR tk-luc reporter, luminescence, 24 h; normalized: DMSO 0%, positive control 100%;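 active = mean percent activation of the reporter above a cutoff set as the average over tested compounds plus their standard deviation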
Target sequence (P55055 whole entry, looked up, the tested form may be a part): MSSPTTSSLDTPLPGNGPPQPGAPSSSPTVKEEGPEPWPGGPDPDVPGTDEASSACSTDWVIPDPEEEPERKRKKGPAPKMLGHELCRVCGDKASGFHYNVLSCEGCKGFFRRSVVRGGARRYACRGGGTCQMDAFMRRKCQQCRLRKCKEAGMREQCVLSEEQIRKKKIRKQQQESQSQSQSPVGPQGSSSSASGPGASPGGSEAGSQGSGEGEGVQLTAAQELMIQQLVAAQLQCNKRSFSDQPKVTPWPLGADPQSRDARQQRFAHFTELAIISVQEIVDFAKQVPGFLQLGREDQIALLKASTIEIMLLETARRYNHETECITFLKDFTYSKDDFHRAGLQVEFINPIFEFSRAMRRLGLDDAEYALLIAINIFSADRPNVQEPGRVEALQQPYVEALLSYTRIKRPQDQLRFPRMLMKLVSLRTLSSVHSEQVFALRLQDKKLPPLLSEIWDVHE
hcDAF12 ag – confirmation of H. contortus DAF-12 agonists | shares compounds with hcDAF12 agonist | HEK293 hcDAF-12 lit1-tk-luc reporter, luminescence; % of Δ7-dafachronic acid response | activation, % at 6.8 µM | hit rate 61% among 3,400 | AID 743032;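 active = mean activation across triplicate tests above the threshold derived from the earlier primary screen, cut at about 5.5% in these data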
Large screens that a line does not name were inactive (follow-up assays come after a bar, where shown).

Cc1c(/C=N\NC(=O)c2c[nH]c3ccccc23)cnn1C	hcDAF12 agonist 9.4, ssDAF12 agonist 1.7, AHR activator 76.1 | LXRb hcDAF ctr inactive | hcDAF12 ag inactive
COc1ccccc1CCC(=O)OCC(=O)Nc1cccc(S(=O)(=O)N2CCCCC2)c1	none
CSCC[C@H](NC(=O)COc1cc2c(c3oc(=O)c(C)c(C)c13)CCC(C)(C)O2)C(=O)O	none
Fc1ccc(N2CCN(Cc3cnc(Cl)s3)CC2)cc1	none
COc1ccc(CC(=O)N/N=C/c2ccc(-c3ccc(F)cc3)o2)cc1OC	none
O=C(NC(=S)Nc1nc2c(ccc3ccccc32)s1)c1cccs1	hcDAF12 agonist 9.0, AHR activator 67 | LXRb hcDAF ctr inactive | hcDAF12 ag 5.9
C#Cc1ccc([C@@H]2C=C(C(=O)N3CCOCC3)O[C@H](OCCCCO)C2)cc1	none
c1nc2sc3c(c2c2nnnn12)CCCC3	none
Cc1cc(/C=C2\SC(=S)NC2=O)c(C)n1-c1ccccc1	hcDAF12 agonist 13.4, ssDAF12 agonist 1.6 (no result: DAX1 inh-1) | LXRb hcDAF ctr inactive | hcDAF12 ag 12.8
Cc1cc(C)c2c(N)c(C(=O)Nc3nccs3)sc2n1	hgDAF-12 ag 16, hcDAF12 agonist 18, ssDAF12 agonist 2.3, AHR activator 71 | LXRb hcDAF ctr inactive | hcDAF12 ag 24
COc1ccc(NC(=O)CSc2ccc(-c3cccs3)nn2)c(OC)c1	none
CCOc1cc(CN2CCCCCC2)ccc1OC	none
Clc1ccc(-c2nc3c4ccccc4ccn3c2Cc2ccsc2)cc1	hcDAF12 agonist 8.8 (no result: DAX1 inh-1, AHR activator) | LXRb hcDAF ctr inactive | hcDAF12 ag 5.8
Nc1c2c(nc3ccccc13)N(C1CCCCC1)CC2	none
Cc1ccc(OC(=O)CCNC(=O)c2ccccc2Cl)c(Br)c1	none
COc1ccc(-c2cnc(C(O)c3ccccc3)[nH]2)cc1 (configuration not stated)	hcDAF12 agonist 6.7, DAX1 inh-2 4.3 (no result: DAX1 inh-1, AHR activator) | LXRb hcDAF ctr inactive | hcDAF12 ag 7.1
O/N=C/c1ccccc1OCc1ccccc1Cl	none
CCn1c(COc2cccc3cccnc23)nnc1SCC(=O)OC	none
CCCS(=O)(=O)N1CCN(Cc2c[nH]c3ccccc23)CC1	hcDAF12 agonist 7.2, ssDAF12 agonist 1.4 | LXRb hcDAF ctr inactive | hcDAF12 ag inactive
c1ccc(-c2nc3c4ccccc4ccn3c2CN2CCOCC2)cc1	hcDAF12 agonist 8.3 | LXRb hcDAF ctr inactive | hcDAF12 ag 6.7
Cc1ccc(NC(=O)c2cc3ccccc3cc2O)cc1	hcDAF12 agonist 10, DAX1 inh-1 4.5 | LXRb hcDAF ctr inactive | hcDAF12 ag 9.2
COc1cc(OC)cc(C(=O)OCC(=O)Nc2cccc(C(C)=O)c2)c1	none
COc1ccc2c3c([nH]c2c1)C1CC2C(CC(O)C(OC)C2C(=O)O)CN1CC3 (configuration not stated)	hcDAF12 agonist 7.0 | LXRb hcDAF ctr inactive | hcDAF12 ag inactive
CC(=O)/C(=N\Nc1ccccc1)Oc1ccc(Br)cc1	none (no result: DAX1 inh-1)
O=C(NCCc1c[nH]c2ccccc12)OCc1cn(Cc2cccc(Cl)c2)nn1	hcDAF12 agonist 6.6 (no result: DAX1 inh-1, AHR activator) | LXRb hcDAF ctr inactive | hcDAF12 ag inactive
O=C(Nc1ccc2ccccc2c1)c1ccccc1O	hcDAF12 agonist 7.8, ssDAF12 agonist 1.0, AHR activator 48 | LXRb hcDAF ctr inactive | hcDAF12 ag 20
N#C/C(=C\c1ccc(-c2nc3ccccc3s2)o1)C(N)=O	hcDAF12 agonist 6.8 | LXRb hcDAF ctr inactive | hcDAF12 ag inactive
Cc1ccc(C(=O)NC(=S)Nc2cc(-c3nc4ccccc4s3)ccc2C)cc1	hgDAF-12 ag 12.3, hcDAF12 agonist 7.2, ssDAF12 agonist 1.4 | LXRb hcDAF ctr inactive | hcDAF12 ag 6.0
O=C(CN1C(=O)C2C3C=CC(C4CC34)C2C1=O)Nc1cnc2ccccc2c1 (configuration not stated)	hcDAF12 agonist 7.5 | LXRb hcDAF ctr inactive | hcDAF12 ag inactive
C#CCSc1nnnn1-c1ccc(Br)c(C)c1	hcDAF12 agonist 10.0 | LXRb hcDAF ctr inactive | hcDAF12 ag inactive
CCCCn1nc(C(=O)NC2CCCCC2)c2ccccc2c1=O	none (no result: AHR activator)
Oc1ccc(Br)cc1-c1cc(-c2ccccc2)n[nH]1	hcDAF12 agonist 8.1, ssDAF12 agonist 1.6, AHR activator 61 | LXRb hcDAF ctr inactive | hcDAF12 ag inactive
Cc1ccc(NC(=S)NNC(=O)CCn2cc(C)cn2)cc1	none
O=C(Nc1ccc(Cl)cc1)[C@@H]1[C@@H]2C(=O)N(c3ccc4ccccc4c3)C(=O)[C@@H]2[C@H]2C=CC=NN21	hcDAF12 agonist 6.8 | LXRb hcDAF ctr inactive | hcDAF12 ag inactive
COc1cc(OC)c(OC)cc1CNC(=O)c1ccc(S(=O)(=O)N2CC(C)OC(C)C2)cc1 (configuration not stated)	none
C/C(=C\C(=S)Nc1ccccc1)Nc1ccc2ccccc2c1	hcDAF12 agonist 6.9 | LXRb hcDAF ctr inactive | hcDAF12 ag inactive
Cc1ccc(OCCNC(=O)/C=C/c2ccco2)cc1C	none
CN(C1CCCCC1)S(=O)(=O)c1ccc(SCC(N)=O)nc1	none (no result: AHR activator)
CCCCN(C)C(=O)CCC(=O)NNc1nc2ccccc2c2nc(C)nn12	none
Cc1cccn2c1nc(=S)n2C(=O)c1ccco1	hgDAF-12 ag 11.9, hcDAF12 agonist 9.5 | LXRb hcDAF ctr inactive | hcDAF12 ag 9.2
Cc1nn(C(=O)c2cc3sccc3[nH]2)c(C)c1C	hgDAF-12 ag 10, hcDAF12 agonist 8.1, AHR activator 71 | LXRb hcDAF ctr inactive | hcDAF12 ag 11
COc1ccc([N+](=O)[O-])cc1C1NN=C(c2ccccc2O)S1 (configuration not stated)	hcDAF12 agonist 6.9 | LXRb hcDAF ctr inactive | hcDAF12 ag inactive
C=C(C)CNC(=O)CCc1nnc(C2(c3ccc(Cl)cc3)CCC2)o1	none
CC1CCc2c(C(=O)NCc3ccco3)csc2C1 (configuration not stated)	none
O=C(Nc1ccc2cccnc2c1)c1ccc(Br)cc1	hcDAF12 agonist 8.6, AHR activator 50 | LXRb hcDAF ctr inactive | hcDAF12 ag 7.0
